Data reported in the supplement of paper PMC8728848.
Many of the other results were omitted from the sample, so the strongest signals are more common in it than they were.

Key:
Assay in all cases: glycan array binding signal (z-score within array); higher = stronger binding
Conditions in all cases: glycan notation: IUPAC condensed, linker removed
Fuc(a1-2)Gal(b1-3)GlcNAc = molecular target: Fuc(a1-2)Gal(b1-3)GlcNAc
Outline: (§1)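 Columns mapping to the same glycan were averaged after glycan names were converted to IUPAC-condensed notation. The data come from 3228 arrays in the Consortium for Functional Glycomics database, limited to those with an available protein sequence. Binding is reported as a within-array Z-score averaged across arrays of one protein sequence and across linkers.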

[1] = molecular target: Fuc(a1-2)Gal(b1-3)GlcNAc(b1-2)Man(a1-3)[Fuc(a1-2)Gal(b1-3)GlcNAc(b1-2)Man(a1-6)]Man(b1-4)GlcNAc(b1-4)GlcNAc
Outline: as §1

[2] = molecular target: Fuc(a1-2)Gal(b1-3)GlcNAc(b1-3)Gal(b1-4)Glc
Outline: as §1

[3] = molecular target: Fuc(a1-2)Gal(b1-3)GlcNAc(b1-3)[Gal(b1-4)GlcNAc(b1-6)]Gal(b1-4)Glc
Outline: as §1

[4] = molecular target: Fuc(a1-2)Gal(b1-3)GlcNAc(b1-3)[Neu5Ac(a2-6)Gal(b1-4)GlcNAc(b1-6)]Gal(b1-4)Glc
Outline: as §1

[5] = molecular target: Fuc(a1-2)Gal(b1-4)GlcNAc(b1-2)[Fuc(a1-2)Gal(b1-4)GlcNAc(b1-4)]Man(a1-3)[Fuc(a1-2)Gal(b1-4)GlcNAc(b1-2)Man(a1-6)]Man(b1-4)GlcNAc(b1-4)GlcNAc
Outline: as §1

[6] = molecular target: Fuc(a1-2)Gal(b1-4)GlcNAc(b1-3)Gal(b1-4)GlcNAc(b1-3)Gal(b1-4)GlcNAc
Outline: as §1

[7] = molecular target: Fuc(a1-2)[Gal(a1-3)]Gal(b1-3)GlcNAc
Outline: as §1

[8] = molecular target: Fuc(a1-2)[Gal(a1-3)]Gal(b1-3)GlcNAc(b1-6)GalNAc
Outline: as §1

[9] = molecular target: Fuc(a1-2)[GalNAc(a1-3)]Gal(b1-3)GlcNAc(b1-6)GalNAc
Outline: as §1

[10] = molecular target: Fuc(a1-2)[GalNAc(a1-3)]Gal(b1-4)[Fuc(a1-3)]GlcNAc(b1-3)GalNAc
Outline: as §1

Gal(a1-4)Gal(b1-4)GlcNAc = molecular target: Gal(a1-4)Gal(b1-4)GlcNAc
Outline: as §1

[11] = molecular target: Gal(b1-3)GlcNAc(a1-3)Gal(b1-4)GlcNAc
Outline: as §1

[12] = molecular target: Gal(b1-3)GlcNAc(b1-3)Gal(b1-4)GlcNAc(b1-3)Gal(b1-4)GlcNAc(b1-2)[Gal(b1-3)GlcNAc(b1-3)Gal(b1-4)GlcNAc(b1-3)Gal(b1-4)GlcNAc(b1-6)]Man(a1-6)[Gal(b1-3)GlcNAc(b1-3)Gal(b1-4)GlcNAc(b1-3)Gal(b1-4)GlcNAc(b1-2)Man(a1-3)]Man(b1-4)GlcNAc(b1-4)[Fuc(a1-6)]GlcNAc
Outline: as §1

[13] = molecular target: Gal(b1-3)GlcNAc(b1-3)Gal(b1-4)GlcNAc(b1-6)[Gal(b1-3)GlcNAc(b1-3)]Gal(b1-4)Glc
Outline: as §1

[14] = molecular target: Gal(b1-3)[Fuc(a1-4)]GlcNAc(b1-3)Gal(b1-4)GlcNAc
Outline: as §1

[15] = molecular target: Gal(b1-4)GlcNAc(b1-2)[Gal(b1-4)GlcNAc(b1-4)]Man(a1-3)[GlcNAc(b1-4)][Gal(b1-4)GlcNAc(b1-2)Man(a1-6)]Man(b1-4)GlcNAc(b1-4)GlcNAc
Outline: as §1

[16] = molecular target: Gal(b1-4)GlcNAc(b1-2)[Gal(b1-4)GlcNAc(b1-6)]Man(a1-6)[Gal(b1-4)GlcNAc(b1-2)Man(a1-3)]Man(b1-4)GlcNAc(b1-4)[Fuc(a1-6)]GlcNAc
Outline: as §1

[17] = molecular target: Gal(b1-4)GlcNAc(b1-3)Gal(b1-4)GlcNAc(b1-3)Gal(b1-4)GlcNAc
Outline: as §1

[18] = molecular target: Gal(b1-4)GlcNAc(b1-3)Gal(b1-4)GlcNAc(b1-3)Gal(b1-4)GlcNAc(b1-3)Gal(b1-4)GlcNAc(b1-3)Gal(b1-4)GlcNAc(b1-2)[Gal(b1-4)GlcNAc(b1-3)Gal(b1-4)GlcNAc(b1-3)Gal(b1-4)GlcNAc(b1-3)Gal(b1-4)GlcNAc(b1-3)Gal(b1-4)GlcNAc(b1-6)]Man(a1-6)[Gal(b1-4)GlcNAc(b1-3)Gal(b1-4)GlcNAc(b1-3)Gal(b1-4)GlcNAc(b1-3)Gal(b1-4)GlcNAc(b1-3)Gal(b1-4)GlcNAc(b1-2)Man(a1-3)]Man(b1-4)GlcNAc(b1-4)[Fuc(a1-6)]GlcNAc
Outline: as §1

Gal3S(b1-3)GalNAc = molecular target: Gal3S(b1-3)GalNAc
Outline: as §1

[19] = molecular target: GalNAc(a1-3)GalNAc(b1-3)Gal(a1-4)Gal(b1-4)Glc
Outline: as §1

[20] = molecular target: GlcA3S(b1-3)Gal(b1-4)GlcNAc(b1-3)Gal(b1-4)Glc
Outline: as §1

[21] = molecular target: GlcNAc(b1-2)[GlcNAc(b1-4)]Man(a1-3)[GlcNAc(b1-4)][GlcNAc(b1-2)Man(a1-6)]Man(b1-4)GlcNAc(b1-4)GlcNAc
Outline: as §1

[22] = molecular target: GlcNAc(b1-3)Gal(b1-4)GlcNAc(b1-3)Gal(b1-4)GlcNAc(b1-3)GalNAc
Outline: as §1

[23] = molecular target: GlcNAc(b1-3)[GlcNAc(b1-6)]GalNAc
Outline: as §1

Kdn(a2-3)Gal(b1-4)Glc = molecular target: Kdn(a2-3)Gal(b1-4)Glc
Outline: as §1

Man(a1-2)Man(a1-3)Man = molecular target: Man(a1-2)Man(a1-3)Man
Outline: as §1

[24] = molecular target: Man(a1-3)[Man(a1-6)]Man(a1-6)[Man(a1-3)]Man
Outline: as §1

Man(b1-4)GlcNAc = molecular target: Man(b1-4)GlcNAc
Outline: as §1

[25] = molecular target: Neu5Ac(a2-3)Gal(b1-3)[Fuc(a1-4)]GlcNAc
Outline: as §1

[26] = molecular target: Neu5Ac(a2-3)Gal(b1-4)GlcNAc(b1-2)Man(a1-3)[Neu5Ac(a2-3)Gal(b1-4)GlcNAc(b1-2)Man(a1-6)]Man(b1-4)GlcNAc(b1-4)[Fuc(a1-6)]GlcNAc
Outline: as §1

[27] = molecular target: Neu5Ac(a2-3)Gal(b1-4)GlcNAc(b1-2)[Neu5Ac(a2-3)Gal(b1-4)GlcNAc(b1-4)]Man(a1-3)[GlcNAc(b1-4)][Neu5Ac(a2-3)Gal(b1-4)GlcNAc(b1-2)[Neu5Ac(a2-3)Gal(b1-4)GlcNAc(b1-6)]Man(a1-6)]Man(b1-4)GlcNAc(b1-4)GlcNAc
Outline: as §1

[28] = molecular target: Neu5Ac(a2-3)Gal(b1-4)GlcNAc(b1-3)Gal(b1-4)GlcNAc(b1-3)Gal(b1-4)GlcNAc
Outline: as §1

[29] = molecular target: Neu5Ac(a2-3)Gal(b1-4)GlcNAc(b1-6)[Neu5Ac(a2-3)Gal(b1-3)]GalNAc
Outline: as §1

[30] = molecular target: Neu5Ac(a2-3)Gal(b1-4)[Fuc(a1-3)]GlcNAc(b1-3)Gal(b1-4)[Fuc(a1-3)]GlcNAc(b1-3)Gal(b1-4)[Fuc(a1-3)]GlcNAc
Outline: as §1

[31] = molecular target: Neu5Ac(a2-6)Gal(b1-4)GlcNAc(b1-3)Gal(b1-3)GlcNAc
Outline: as §1

[32] = molecular target: Neu5Ac(a2-6)Gal(b1-4)GlcNAc(b1-3)Gal(b1-4)GlcNAc(b1-3)[Neu5Ac(a2-6)Gal(b1-4)GlcNAc(b1-3)Gal(b1-4)GlcNAc(b1-6)]GalNAc
Outline: as §1

Neu5Ac(a2-6)GalNAc = molecular target: Neu5Ac(a2-6)GalNAc
Outline: as §1

[33] = molecular target: Neu5Ac(a2-8)Neu5Ac(a2-3)Gal(b1-4)Glc
Outline: as §1

[34] = molecular target: Neu5Ac(a2-8)Neu5Ac(a2-8)Neu5Ac(a2-3)[Gal(b1-3)GalNAc(b1-4)]Gal(b1-4)Glc
Outline: as §1

B1: FliC (Pseudomonas aeruginosa), P72151 (protein)
chain: MALTVNTNIASLNTQRNLNASSNDLNTSLQRLTTGYRINSAKDDAAGLQISNRLSNQISGLNVATRNANDGISLAQTAEGALQQSTNILQRIRDLALQSANGSNSDADRAALQKEVAAQQAELTRISDTTTFGGRKLLDGSFGTTSFQVGSNAYETIDISLQNASASAIGSYQVGSNGAGTVASVAGTATASGIASGTVNLVGGGQVKNIAIAAGDSAKAIAEKMDGAIPNLSARARTVFTADVSGVTGGSLNFDVTVGSNTVSLAGVTSTQDLADQLNSNSSKLGITASINDKGVLTITSATGENVKFGAQTGTATAGQVAVKVQGSDGKFEAAAKNVVAAGTAATTTIVTGYVQLNSPTAYSVSGTGTQASQVFGNASAAQKSSVASVDISTADGAQNAIAVVDNALAAIDAQRADLGAVQNRFKNTIDNLTNISENATNARSRIKDTDFAAETAALSKNQVLQQAGTAILAQANQLPQAVLSLLR
Fuc(a1-2)Gal(b1-3)GlcNAc
  glycan array binding signal (z-score): -0.166
[1]
  glycan array binding signal (z-score): -0.133
[2]
  glycan array binding signal (z-score): -0.154
[3]
  glycan array binding signal (z-score): -0.067
[4]
  glycan array binding signal (z-score): 2.82
[5]
  glycan array binding signal (z-score): -0.117
[6]
  glycan array binding signal (z-score): -0.151
[7]
  glycan array binding signal (z-score): -0.118
[8]
  glycan array binding signal (z-score): 0.094
[9]
  glycan array binding signal (z-score): 2.71
[10]
  glycan array binding signal (z-score): -0.134
Gal(a1-4)Gal(b1-4)GlcNAc
  glycan array binding signal (z-score): 0.061
[11]
  glycan array binding signal (z-score): -0.119
[12]
  glycan array binding signal (z-score): 2.32
[13]
  glycan array binding signal (z-score): -0.165
[14]
  glycan array binding signal (z-score): -0.193
[15]
  glycan array binding signal (z-score): -0.178
[16]
  glycan array binding signal (z-score): 1.27
[17]
  glycan array binding signal (z-score): -0.189
[18]
  glycan array binding signal (z-score): 3.23
Gal3S(b1-3)GalNAc
  glycan array binding signal (z-score): -0.09
[19]
  glycan array binding signal (z-score): -0.183
[20]
  glycan array binding signal (z-score): -0.191
[21]
  glycan array binding signal (z-score): 1.69
[22]
  glycan array binding signal (z-score): -0.143
[23]
  glycan array binding signal (z-score): -0.16
Kdn(a2-3)Gal(b1-4)Glc
  glycan array binding signal (z-score): -0.115
Man(a1-2)Man(a1-3)Man
  glycan array binding signal (z-score): -0.16
[24]
  glycan array binding signal (z-score): -0.152
Man(b1-4)GlcNAc
  glycan array binding signal (z-score): -0.177
[25]
  glycan array binding signal (z-score): -0.192
[26]
  glycan array binding signal (z-score): 20.9
[27]
  glycan array binding signal (z-score): 8.36
[28]
  glycan array binding signal (z-score): 0.251
[29]
  glycan array binding signal (z-score): 0.476
[30]
  glycan array binding signal (z-score): 3.22
[31]
  glycan array binding signal (z-score): -0.117
[32]
  glycan array binding signal (z-score): -0.127
Neu5Ac(a2-6)GalNAc
  glycan array binding signal (z-score): 1.71
[33]
  glycan array binding signal (z-score): 2.98
[34]
  glycan array binding signal (z-score): -0.227
